In the library only some 1.7% were active in any assay of this set; here they are far more common.
LYPLA2 counter: LYPLA2 inhibitors, primary screen, counter-screen for PME1 inhibitor project, biochemical, fluorescence polarization, FP-Rh probe ABPP; Acyl-protein thioesterase 2 (Homo sapiens), O95372; recombinant LYPLA2; inhibition, % at 5.9 µM; 320,000 compounds, 0.38% hits; AID 2177, 2009;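 active means inhibition above the screen-wide mean plus 3 SD, limit set per campaign, cut at about 26% in these data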;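 further: 0% = LYPLA2 with DMSO and 100% = wells lacking LYPLA2 enzyme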
Target sequence (O95372 whole entry, looked up): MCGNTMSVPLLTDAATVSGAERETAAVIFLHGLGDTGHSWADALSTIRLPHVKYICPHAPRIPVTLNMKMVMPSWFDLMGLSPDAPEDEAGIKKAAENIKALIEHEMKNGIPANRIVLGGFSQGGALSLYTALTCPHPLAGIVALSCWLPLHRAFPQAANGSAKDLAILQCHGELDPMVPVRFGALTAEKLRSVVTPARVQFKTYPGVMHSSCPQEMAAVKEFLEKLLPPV
EBNA-1 inh: EBNA-1 DNA-binding inhibitors, primary screen, biochemical, fluorescence polarization; inhibition, % at 14.8 µM; AID 1950, 2009; 300,000 compounds, 0.34% hits; in the data active means inhibition above about 28%
ZTA DNA inh: ZTA (EBV) inhibition in EBNA-1 counter-screen | P03206 | ZTA-DNA binding, fluorescence polarization | inhibition, % at 11 µM | 320,000 compounds, 0.15% hits | AID 2234; in the data active means inhibition above about 33%
LYPLA1 inh: LYPLA1 inhibitors, primary screen, counter-screen for PME1 inhibitor project, biochemical, fluorescence polarization, FP-Rh probe ABPP; Acyl-protein thioesterase 1 (Homo sapiens), O75608; recombinant LYPLA1; inhibition, % at 5.9 µM; 320,000 compounds, 0.16% hits; AID 2174, 2009;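 active means inhibition above the mean of all tested compounds plus 3 SD, set per campaign, cut at about 14% in these data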;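 further: inhibitors block serine hydrolase probe labeling of LYPLA1 so polarization falls; 0% = enzyme with DMSO and 100% = wells lacking LYPLA1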
Target sequence (O75608 whole entry, looked up): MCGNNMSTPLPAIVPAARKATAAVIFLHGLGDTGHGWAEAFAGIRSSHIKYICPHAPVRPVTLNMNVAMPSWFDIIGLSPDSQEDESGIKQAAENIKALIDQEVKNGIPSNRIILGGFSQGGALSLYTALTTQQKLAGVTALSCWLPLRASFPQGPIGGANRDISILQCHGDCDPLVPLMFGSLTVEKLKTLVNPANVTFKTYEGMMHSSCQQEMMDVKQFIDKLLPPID
GSTO1 counter: inhibitors of recombinant GSTO1, primary screen, counter-screen for RBBP9 inhibitor project, biochemical, fluorescence polarization. Glutathione S-transferase omega-1 (Homo sapiens), P78417. activity-based probe fluorescence polarization. inhibition, % at 5.96 µM. 300,000 compounds, 1.1% hits. AID 1974, 2009;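 active means inhibition above the campaign mean inhibition plus 3 SD, cut at about 35% in these data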;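 further: 0% = GSTO1-1 with DMSO and 100% = wells lacking GSTO1-1 enzyme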
Target sequence (P78417 whole entry, looked up): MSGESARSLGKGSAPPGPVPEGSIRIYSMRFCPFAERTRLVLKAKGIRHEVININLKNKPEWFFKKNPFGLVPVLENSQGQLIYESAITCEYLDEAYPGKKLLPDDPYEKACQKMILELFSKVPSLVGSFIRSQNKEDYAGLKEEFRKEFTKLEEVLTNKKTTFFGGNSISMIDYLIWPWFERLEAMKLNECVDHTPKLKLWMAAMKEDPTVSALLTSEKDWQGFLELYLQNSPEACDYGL
PAD4 FP inh: human PAD4 inhibitors, primary screen, biochemical, fluorescence polarization, 1536-well format; Protein-arginine deiminase type-4 (Homo sapiens), Q9UM07; AID 485272, 2010; inhibition, % at 6.36 µM; recombinant PAD4, RCA probe fluorescence polarization; 330,000 compounds, 0.41% hits;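 active means percent inhibition above a cutoff equal to the mean of all tested compounds plus 3 SD, cut at about 15% in these data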;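 further: 0% = PAD4 with RCA probe and DMSO and 100% = probe without PAD4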
LYPLA2 confirm: LYPLA2 inhibitors, retest, confirmation, counter-screen for PME1 inhibitor project, biochemical, fluorescence polarization, FP-Rh probe ABPP; shares compounds with LYPLA2 counter; recombinant LYPLA2; inhibition, % at 5.9 µM; 1,100 compounds, 72% hits; AID 2232, 2010;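 active means mean inhibition across replicates above the hit cutoff set in the primary screen, cut at about 26% in these data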;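 further: blocked labeling of the enzyme by serine hydrolase FP-Rh probe lowers polarization; 0% = enzyme with DMSO and 100% = wells lacking LYPLA2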
LYPLA2 gel ABPP: LYPLA2 inhibitors in proteome, late-stage follow-up, gel-based competitive ABPP, fluorescence, assay provider; rhLYPLA2 in mouse brain proteome, gel ABPP FP-Rh; shares compounds with LYPLA2 counter; AID 652029, 2013; inhibition, % at 20 µM; 150 compounds, 30% hits;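 active means inhibition of LYPLA2 enzyme probe labeling above about 50%, limit read from the data; inactive means inhibition below that limit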;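 further: loss of FP-Rh probe labeling of the LYPLA2 gel band measured as band density; 0% = DMSO only control band and 100% = blank gel background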
The depositor's hits bear a star; nt = not tested or not shown.

SMILES	LYPLA2 counter	EBNA-1 inh	ZTA DNA inh	LYPLA1 inh	GSTO1 counter	PAD4 FP inh	LYPLA2 confirm	others
O=C(COc1ncnc2ccccc12)c1ccc(Cl)cc1	28.6*	-0.6	-4.7	-1.8	-0.9	-0.5	23.8
O=C(C[n+]1cccc(NC(=O)c2ccccc2)c1)c1ccc(NC(=O)c2ccccc2)cc1	27.3*	5.7	4.0	-0.5	3.0	-4.4	18.6
O=C(Nc1cc(Cl)ccc1F)C1=COCCO1	3.2	-1.7	-9.3	1.2	2.0	4.3	nt
Cc1cc(=O)oc2cc(Oc3ccc([N+](=O)[O-])cc3C(F)(F)F)ccc12	43.5*	-0.3	5.4	2.0	-8.2	1.3	42.1*
CCOc1ccccc1C(=O)NCC(=O)N1CCN(Cc2ccc3c(c2)OCO3)CC1	61.6*	nt	13.1	7.3	nt	4.1	56.9*	LYPLA2 gel ABPP=39.0
O=C(O)c1ccccc1Nc1ccccc1C(=O)O	3.2	7.5	-9.6	1.1	-1.4	-2.9	nt
CCOC(=O)C1CCCN(C(=O)c2ccc3nc(-c4cccc(OC)c4)oc3c2)C1 (stereo not drawn)	55.8*	-6.8	-10.3	6.9	-2.6	2.4	57.1*
CCOC(=O)c1[nH]c2ccccc2c1NC(=O)c1ccc(S(=O)(=O)N(C)C)cc1	-6.0	3.2	9.3	0.1	-0.5	-0.4	nt
O=S(=O)(NC1CCSc2ccccc21)c1ccccc1 (stereo not drawn)	3.0	2.3	8.9	0.3	-4.2	-3.6	nt
CC(=O)c1ccc(N2CCN(C(=O)c3ccc(Cn4c(=S)[nH]c5ccc(N6CCOCC6)cc5c4=O)cc3)CC2)cc1	44.0*	-2.5	-6.2	5.8	34.9*	-1.3	34.4*
CCOc1ccc(NC(=O)c2nn(-c3ccc(OC)cc3OC)c(=O)c3ccccc23)cc1	1.0	2.0	8.6	-1.3	0.4	-1.4	nt
COc1ccc(Cl)cc1NC(=O)CSc1nnc(Cc2ccc(C)cc2)c(=O)[nH]1	-8.4	14.2	14.9	-4.7	-68.1	-2.1	nt
NNC(=O)c1oc2nc(-c3ccccc3)cc(-c3ccccc3)c2c1N	32.2*	-16.9	-7.3	-0.9	3.8	-3.0	8.5
Cc1ccc(N=C2C(=O)Nc3ccccc32)cc1	-3.0	-4.4	-2.6	-3.7	1.0	0.0	nt
Cn1c(-c2ccc(F)cc2)cnc1NCc1cc2c(cc1[N+](=O)[O-])OCO2	41.5*	-3.1	-0.6	3.3	-0.5	0.1	44.2*
NC(=O)C1(N2CCCCC2)CCN(C(=O)CSc2nc3ccccc3s2)CC1	32.3*	6.8	10.4	3.9	2.1	3.5	31.3*
O=C(NC(=S)NCC1CCCO1)c1ccc(Br)o1 (stereo not drawn)	1.2	12.2	9.5	-0.9	-1.6	1.5	nt
Cn1c(-c2ccccc2)cnc1NCc1cc2c(cc1[N+](=O)[O-])OCO2	29.2*	5.3	2.5	-1.0	4.9	0.2	40.9*
O=C(COc1ncnc2cc(Cl)ccc12)c1ccccc1	2.3	-9.4	-4.9	0.0	9.9	2.8	nt
Cc1c(N(C(=O)c2ccccn2)C2(C(=O)NC3CCCC3)CCCCC2)c(=O)n(-c2ccccc2)n1C	-3.7	8.7	8.3	0.7	1.9	-2.1	nt
O=C(COc1ccc(Cl)cc1)N1CCN(Cc2ccc3c(c2)OCO3)CC1	33.6*	-0.8	-17.0	0.9	5.0	-3.0	29.2*
O=C(Cc1ccc(-n2c(=O)[nH]c3ccsc3c2=O)cc1)N1CCN(c2ccc(Cl)cc2)CC1	30.9*	6.3	6.0	2.2	-5.4	-2.8	28.6*
CCCNC(=O)COC(=O)c1ccccc1C(=O)c1ccc(Cl)c([N+](=O)[O-])c1	7.0	3.8	0.7	3.6	10.7	1.5	nt
O=C(c1ccco1)N1CCN(C(=S)Nc2cccc([N+](=O)[O-])c2)CC1	49.8*	1.3	-0.7	-1.9	0.8	-2.9	61.5*	LYPLA2 gel ABPP=36.0
COc1cc(/C=C2\SC(=O)N(CC(=O)Nc3ccccc3F)C2=O)cc(Cl)c1O	50.9*	-0.2	3.2	1.4	-3.4	2.7	60.9*
SMILES	LYPLA2 counter	EBNA-1 inh	ZTA DNA inh	LYPLA1 inh	GSTO1 counter	PAD4 FP inh	LYPLA2 confirm	others
CCOC(=O)C1=C(C)NC(C)=C(C(=O)OCC)C1C(=O)OCC(=O)N(CC)C1CCS(=O)(=O)C1 (stereo not drawn)	5.9	4.8	9.8	3.2	0.3	2.1	nt
CC1(C)NC(C)(C)C(O)(C(N)=O)C1=O (stereo not drawn)	26.8*	4.9	0.0	1.8	-0.4	3.0	18.1
NC(=O)CC(NC(=O)c1ccc(Br)cc1)c1ccc(N2CCN(c3ccccn3)CC2)c([N+](=O)[O-])c1 (stereo not drawn)	49.7*	-4.0	2.1	2.6	3.6	4.2	56.9*	LYPLA2 gel ABPP=37.0
O=C(CN1C(=O)c2ccccc2C1=O)Nc1cccc2cccnc12	20.7	4.5	-3.5	3.8	6.0	1.7	nt
CCOC(=O)C1(CCOc2ccccc2)CCN(Cc2ccc3nonc3c2)CC1	30.9*	9.6	18.1	4.0	4.2	2.2	28.4*
CCCOc1ccc(-c2c(=O)n(OCC(=O)OCC)c3ccccc3[n+]2[O-])cc1	27.4*	-0.5	-8.6	0.7	1.2	-0.3	71.8*
CCN(CC)C(=O)Cn1cc(C(=O)C(=O)N2CCN(c3ccccc3)CC2)c2ccccc21	-7.4	-4.2	4.5	-5.7	-1.4	1.9	nt
Cc1ccc(NC(=O)CCNS(=O)(=O)c2ccc(OC(F)(F)F)cc2)c(O)c1	-2.5	6.9	6.2	-2.5	3.2	1.9	nt
COc1ccc2nc3cc(Cl)ccc3c(C#N)c2c1	0.7	-0.6	-21.8	-5.5	-3.0	1.1	nt
Cc1ccccc1C(=O)NCC(C)NC(=O)c1ccccc1C (stereo not drawn)	3.3	0.9	6.8	-1.8	-1.6	0.3	nt
Nc1cc(Cl)ccc1Oc1ccc2ccccc2c1	28.3*	2.2	-1.5	2.9	5.6	-1.9	13.2
Cc1ccc2c(c1)c(C)cc[n+]2Cc1ccccc1	0.7	1.4	8.6	0.7	4.4	5.6	nt
COc1ccccc1-c1noc(-c2cc(OC)c(OC)c(OC)c2)n1	-1.1	10.4	17.0	-2.6	-6.7	-3.6	nt
